From PubChem BioAssay (Tox21) come the findings set out here.

A number with no mark means an inactive call. Records with an inconclusive call do not appear. Calls of active or inactive are those of the source. Unless noted, calls come from the whole dose curve.

Assay [1] can be described thus: Nuclear factor erythroid 2-related factor 2/antioxidant responsive element (Nrf2/ARE) small molecule agonists: luciferase reporter gene qHTS assay in human keratinocytes (AID 1919969). Note: nearly all actives have a fitted effect of over 35% in size. Note: potency is the fitted concentration of half-maximal effect. Background: In a reporter assay the amount or activity of a reporter protein is the signal.
Assay [2] deals with Gonadotropin-releasing hormone receptor (Homo sapiens) (UniProt P30968). As to the kind of experiment: Human gonadotropin-releasing hormone receptor (GnRHR) small molecule agonists, calcium flux assay in GnRHR-HEK293 cells (AID 1920063). Note: nearly all actives have a fitted effect of over 35% in size. The method, boiled down: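 Agonist activity was measured as intracellular calcium flux in HEK293 cells engineered to stably express human GnRHR. After dye loading for 1 hour at 37 C, compounds in DMSO were added and fluorescence was followed for 3 minutes.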
In general terms: A change in cytosolic calcium serves as a functional read-out for many receptors and channels.

Assay [3] has as its target KiSS-1 receptor (Homo sapiens) (UniProt Q969F8). As to the kind of experiment: Human kisspeptin (KISS1R) small molecule agonists, calcium flux assay in KISS1R-HEK293 cells (AID 1920064; active = well fitted activation curve with a large enough effect in the repeat runs). The method, boiled down:
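Agonist activity is monitored as intracellular calcium rise in engineered HEK293 cells carrying human KISS1R. Cells are dye-loaded for 1 h at 37 C before compound addition, and fluorescence is recorded for 3 min.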

Assay [4] is described as follows: G protein-coupled receptor (GPCR) small molecule agonists, calcium flux assay: HEK293 wild type cell line counter screen (AID 1920065). The procedure, abridged:
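Seed cells, incubate 18 h (37 C, 5% CO2); add calcium dye, 1 h at 37 C; pin-transfer compounds, ATP control or DMSO; read fluorescence 480/540 nm each second for 3 min.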

Assay [5] deals with D(2) dopamine receptor (Homo sapiens) (UniProt P14416). As to the kind of experiment: Dopamine D2 receptor (DRD2) small molecule agonists, cell-based qHTS assay (AID 1963594). Note: nearly all actives have a fitted effect of over 35% in size. The procedure, abridged: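 HEK293 cells stably expressing human DRD2, pre-treated with PDE inhibitor Ro20-1724 (0.1 mM final) and compound 10 min at room temperature, then stimulated with NKH477 (200nM […]) for 30 min. cAMP read by HTRF (665/620 nm).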
A general note: qHTS replaces the single test concentration by a dilution series.

Assay [6] shares this target. The experiment in a line: Dopamine D2 receptor (DRD2) small molecule antagonists, cell-based qHTS assay (AID 1963595; active = well fitted inhibition curve with a large enough effect in the signal ratio in the repeat runs, with a control signal flat; the % refers to the signal ratio; note: potency is the fitted concentration of half-maximal effect). The method, boiled down: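 HTRF cAMP read-out at 665 and 620 nm emission (340 nm excitation). Antagonist mode: compounds were tested against 12 nM quinpirole in DRD2-HEK293 cells, with 200 nM NKH477 raising cAMP and 0.1 mM Ro20-1724 blocking its breakdown.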

Assay [7] in a line: p53 small molecule agonists, cell-based qHTS assay with human liver microsomes (AID 1963577).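 Note: p53 response element beta-lactamase reporter cells with liver microsomes plus NADPH.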 The procedure, abridged:
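p53RE-bla cells; 5 h settle, 37 C/5% CO2; cpd + HLM 0.5 mg/mL + NADPH 0.5 mg/mL (final); 16 h 37 C; LiveBLAzer 2 h RT dark; fluorescence readout.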

Assay [8] can be described thus: p53 small molecule agonists, cell-based qHTS assay with human liver microsomes: qHTS cell viability counter screen (AID 1963579). Note: nearly all actives have a fitted effect of over 45% in size. The method, boiled down:
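Luminescent CellTiter-Glo read-out, 30 min at room temperature, gauged cytotoxicity in p53RE-bla cells exposed 16 h at 37 C to DMSO-dissolved compounds with metabolic activation by human liver microsomes and NADPH, each 0.5 mg/mL final.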

A short description of assay [9]: p53 small molecule agonists, cell-based qHTS assay with rat liver microsomes: qHTS cell viability counter screen (AID 1963580). Note: nearly all actives have a fitted effect of over 45% in size. Note: potency is the fitted concentration of half-maximal effect. The method, boiled down:
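After the beta-lactamase ratio was read, CellTiter-Glo was added to the same wells and luminescence measured at 30 min; cells had been treated 16 h at 37 C with compounds, rat liver microsomes and NADPH (0.5 mg/mL final each).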

A short description of assay [10]: p53 small molecule agonists, cell-based qHTS assay: qHTS cell viability counter screen (AID 1963581). Note: nearly all actives have a fitted effect of over 45% in size. The method, boiled down:
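Viability was counter-screened in parallel with the p53 agonist reporter by measuring intracellular ATP luminescence in the same HCT-116 p53RE-bla wells after 16 h compound treatment at 37 C.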

The nature of assay [11]: p53 small molecule agonists, cell-based qHTS assay (AID 1963582; active = well fitted activation curve with a large enough effect in the signal ratio in the repeat runs, not every such curve was filed as active; the % refers to the signal ratio; note: potency is the fitted concentration of half-maximal effect). The method, boiled down: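 Cells carrying a p53-responsive bla reporter are treated with test compounds for 16 h at 37 C; beta-lactamase activity is then detected with LiveBLAzer B/G FRET substrate after 2 h at room temperature.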
Assay [12] can be described thus: cAMP Responsive Elements (CRE) small molecule agonists, cell-based qHTS assay (AID 1963590). The procedure, abridged: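 Cells carrying a CRE-driven beta-lactamase reporter (HEK 293T) are seeded, incubated overnight (18 h), and treated with test compounds for 3 h at 37 C; reporter activity is then detected with a FRET substrate after 2 h at room temperature.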
Assay [13] concerns the target Beta-2 adrenergic receptor (Homo sapiens) (UniProt P07550). As to the kind of experiment: Adrenergic beta2 receptor (ADRB2) small molecule antagonists, cell-based qHTS assay (AID 1963592). Note: series mostly up to about 92 µM; nearly all actives have a fitted effect of over 50% in size. The method, boiled down:
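Assay format: CHO-ADRB2 cells, 18-20hr seeding at 37C/5% CO2, then compound plus 1nM isoproterenol agonist mix for 0.5hr RT. Homogeneous time-resolved fluorescence cAMP detection after 1hr, expressed as 665/615 nm ratio.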

For assay [14] the target is unchanged. As to the kind of experiment: Adrenergic beta2 receptor (ADRB2) small molecule agonists, cell-based qHTS assay (AID 1963593).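 Note: CHO cells stably overexpressing human ADRB2.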 The method, boiled down: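 CHO cells stably over-expressing ADRB2 were plated overnight at 37C, then dosed with compounds plus a stimulation mix containing 100uM IBMX and 25uM Ro-20-1724 for 0.5hr at room temperature. cAMP was measured by HTRF competition, 1hr.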

Assay [15] addresses 5-hydroxytryptamine receptor 2A (Homo sapiens) (UniProt P28223). The experiment in a line: 5-hydroxytryptamine receptor 2A (HTR2A) small molecule antagonists, cell-based qHTS assay (AID 1963586). Note: nearly all actives have a fitted effect of over 45% in size. The procedure, abridged: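 CHO cells stably expressing human HTR2A were plated for 18 h at 37 C, then loaded with calcium dye for 1 h. Compounds were preincubated 5 min at room temperature before DOI (4 nM solution) was added. Kinetic fluorescence was read for 3 min.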

Assay [16] shares this target. As to the kind of experiment: 5-hydroxytryptamine receptor 2A (HTR2A) small molecule agonists, cell-based qHTS assay (AID 1963587). Note: nearly all actives have a fitted effect of over 30% in size. The method, boiled down: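 CHO cells stably expressing human HTR2A, plated 18 h, loaded with calcium dye 1 h at 37 C. Agonist mode: compounds added and intracellular calcium fluorescence recorded kinetically for 2 min at 1 sec intervals.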

Assay [17] addresses Muscarinic acetylcholine receptor M1 (Homo sapiens) (UniProt P11229). The experiment in a line: Cholinergic receptor muscarinic 1 (CHRM1) small molecule agonists, cell-based qHTS assay (AID 1963589). Note: nearly all actives have a fitted effect of over 35% in size. The procedure, abridged:
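Cells were plated and incubated 18 h at 37 C/5% CO2, loaded with calcium dye for 1 h at 37 C, then treated with compounds in DMSO. Fluorescence was recorded kinetically at 1 sec intervals.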

Assay [18] can be described thus: cAMP Responsive Elements (CRE) small molecule antagonists, cell-based qHTS assay (AID 1963591; active = well fitted inhibition curve with a large enough effect in the signal ratio in the repeat runs, not every such curve was filed as active; the % refers to the signal ratio). The procedure, abridged: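 Cells (CRE-bla HEK 293T, DMEM with 10% dialyzed FBS and 25 mM HEPES) are seeded and incubated 18 h. Compounds are added with NKH477 agonist at 0.25 uM final for 3 h, then FRET substrate for 2 h.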
The target of assay [19] is Muscarinic acetylcholine receptor M1 (Homo sapiens) (UniProt P11229). As to the kind of experiment: Cholinergic receptor muscarinic 1 (CHRM1) small molecule antagonists, cell-based qHTS assay (AID 1963588). Note: nearly all actives have a fitted effect of over 40% in size. The procedure, abridged: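 Compounds were tested at 15 concentrations in three independent runs. Dye-loaded CHRM1-CHO cells were exposed 5 min at room temperature before stimulation by acetylcholine added at 50nM. Intracellular calcium was read kinetically on FDSS for 3 min.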

Assay [20] is described as follows: p53 small molecule agonists, cell-based qHTS assay with rat liver microsomes (AID 1963578). The procedure, abridged:
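Rat liver microsome activation: microsomes 0.5 mg/mL, NADPH 0.5 mg/mL final; p53RE-bla cells, 16 h 37 C; LiveBLAzer readout, 2 h RT dark.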
% is set by controls: 0 for no effect and ±100 for the full control effect.

Gonadotropin-releasing hormone receptor (Homo sapiens), sequence (P30968 whole entry, looked up): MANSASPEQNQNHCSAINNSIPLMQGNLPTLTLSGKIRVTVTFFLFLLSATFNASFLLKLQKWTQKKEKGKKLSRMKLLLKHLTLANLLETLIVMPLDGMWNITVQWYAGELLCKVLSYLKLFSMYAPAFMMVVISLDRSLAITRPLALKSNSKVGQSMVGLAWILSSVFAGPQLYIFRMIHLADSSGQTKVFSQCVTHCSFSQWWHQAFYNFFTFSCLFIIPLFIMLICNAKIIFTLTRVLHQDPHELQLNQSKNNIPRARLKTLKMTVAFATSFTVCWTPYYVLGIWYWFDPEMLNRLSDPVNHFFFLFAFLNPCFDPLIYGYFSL
D(2) dopamine receptor (Homo sapiens), sequence (P14416 whole entry, looked up): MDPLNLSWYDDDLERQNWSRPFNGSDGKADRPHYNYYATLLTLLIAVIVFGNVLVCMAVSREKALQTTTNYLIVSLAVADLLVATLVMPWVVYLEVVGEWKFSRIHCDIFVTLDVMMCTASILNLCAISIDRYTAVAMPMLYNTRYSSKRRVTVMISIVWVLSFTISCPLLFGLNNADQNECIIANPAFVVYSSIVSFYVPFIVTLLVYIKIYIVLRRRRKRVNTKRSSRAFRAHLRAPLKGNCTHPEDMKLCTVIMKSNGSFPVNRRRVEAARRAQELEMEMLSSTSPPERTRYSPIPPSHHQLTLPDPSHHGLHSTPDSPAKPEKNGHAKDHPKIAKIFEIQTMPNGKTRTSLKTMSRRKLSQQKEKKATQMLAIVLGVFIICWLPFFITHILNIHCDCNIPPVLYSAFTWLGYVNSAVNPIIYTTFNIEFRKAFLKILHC
Muscarinic acetylcholine receptor M1 (Homo sapiens), sequence (P11229 whole entry, looked up): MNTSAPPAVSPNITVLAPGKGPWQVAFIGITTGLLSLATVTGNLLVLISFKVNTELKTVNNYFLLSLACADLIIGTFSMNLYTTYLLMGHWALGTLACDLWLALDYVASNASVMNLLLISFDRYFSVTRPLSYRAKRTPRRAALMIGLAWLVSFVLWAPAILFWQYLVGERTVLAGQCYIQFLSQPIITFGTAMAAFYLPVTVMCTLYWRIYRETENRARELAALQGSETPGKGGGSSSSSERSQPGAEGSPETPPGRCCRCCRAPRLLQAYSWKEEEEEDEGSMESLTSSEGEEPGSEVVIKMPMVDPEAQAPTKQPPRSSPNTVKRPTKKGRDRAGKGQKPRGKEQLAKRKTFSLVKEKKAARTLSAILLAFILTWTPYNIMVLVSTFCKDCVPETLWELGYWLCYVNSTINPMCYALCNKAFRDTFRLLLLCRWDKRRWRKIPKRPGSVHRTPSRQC
Beta-2 adrenergic receptor (Homo sapiens), sequence (P07550 whole entry, looked up): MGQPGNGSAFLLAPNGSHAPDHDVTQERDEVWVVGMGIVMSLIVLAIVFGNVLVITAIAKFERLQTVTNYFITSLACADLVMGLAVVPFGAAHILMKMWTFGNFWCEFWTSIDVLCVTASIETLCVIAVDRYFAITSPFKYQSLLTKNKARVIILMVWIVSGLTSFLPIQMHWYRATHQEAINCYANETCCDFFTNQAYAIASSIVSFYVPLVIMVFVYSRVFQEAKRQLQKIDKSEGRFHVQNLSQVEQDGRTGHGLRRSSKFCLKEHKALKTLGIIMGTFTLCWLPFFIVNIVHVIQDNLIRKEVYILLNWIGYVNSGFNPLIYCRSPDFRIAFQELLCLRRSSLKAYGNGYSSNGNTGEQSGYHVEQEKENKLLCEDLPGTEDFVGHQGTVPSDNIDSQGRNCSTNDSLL
5-hydroxytryptamine receptor 2A (Homo sapiens), sequence (P28223 whole entry, looked up): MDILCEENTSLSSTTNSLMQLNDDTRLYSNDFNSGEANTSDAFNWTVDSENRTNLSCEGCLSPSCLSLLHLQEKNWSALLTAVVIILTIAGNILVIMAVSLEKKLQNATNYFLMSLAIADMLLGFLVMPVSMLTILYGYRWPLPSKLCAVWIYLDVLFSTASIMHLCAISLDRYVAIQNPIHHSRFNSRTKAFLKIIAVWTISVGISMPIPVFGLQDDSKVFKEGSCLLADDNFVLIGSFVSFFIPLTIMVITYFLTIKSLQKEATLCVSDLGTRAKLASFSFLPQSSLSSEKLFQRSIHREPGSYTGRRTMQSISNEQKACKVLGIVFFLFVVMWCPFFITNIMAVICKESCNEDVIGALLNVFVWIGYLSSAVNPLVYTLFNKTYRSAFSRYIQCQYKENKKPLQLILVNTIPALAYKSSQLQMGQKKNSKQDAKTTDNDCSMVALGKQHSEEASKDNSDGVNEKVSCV
KiSS-1 receptor (Homo sapiens), sequence (Q969F8 whole entry, looked up): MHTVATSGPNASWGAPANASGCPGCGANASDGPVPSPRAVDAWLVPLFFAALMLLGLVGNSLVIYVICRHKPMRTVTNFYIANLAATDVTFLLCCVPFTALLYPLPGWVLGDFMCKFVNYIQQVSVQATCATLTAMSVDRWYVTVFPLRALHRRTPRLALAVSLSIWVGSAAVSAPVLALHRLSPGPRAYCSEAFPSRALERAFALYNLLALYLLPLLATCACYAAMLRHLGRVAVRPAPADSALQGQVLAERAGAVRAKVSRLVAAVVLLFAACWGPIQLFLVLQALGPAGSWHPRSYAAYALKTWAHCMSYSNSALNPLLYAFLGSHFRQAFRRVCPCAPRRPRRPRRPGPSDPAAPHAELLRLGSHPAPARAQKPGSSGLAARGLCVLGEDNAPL

For the compound `O=C(CCCN1CC=C(n2c(=O)[nH]c3ccccc32)CC1)c1ccc(F)cc1`, the Potency result in assay [1], in [2], in assay [3], in assay [4] and in [5] was “inactive” in each case. In addition, the Potency in assay [6] is 0.0211 µM (active).

Regarding `O=C(OC[C@H]1O[C@@H](OC(=O)c2cc(O)c(O)c(OC(=O)c3cc(O)c(O)c(O)c3)c2)[C@H](OC(=O)c2cc(O)c(O)c(OC(=O)c3cc(O)c(O)c(O)c3)c2)[C@@H](OC(=O)c2cc(O)c(O)c(OC(=O)c3cc(O)c(O)c(O)c3)c2)[C@@H]1OC(=O)c1cc(O)c(O)c(OC(=O)c2cc(O)c(O)c(O)c2)c1)c1cc(O)c(O)c(OC(=O)c2cc(O)c(O)c(O)c2)c1`, the activity, positive = activation in assay [1] was -5.14% [at 19 µM]. For the same compound, in assay [2], the activity change was -0.655% [at 11.8 µM, hits give high values]. For the same compound, the activation in assay [4] was 0.5% [at 11.8 µM]; in assay [7], -11.4% [at 13.5 µM]; in assay [12] it was 4.01% [at 19 µM]. For the same compound, the values for the activity change, negative = cytotoxicity in assay [8], in assay [9] and in [10] were 8.38% [at 13.5 µM], 7.08% [at 13.5 µM] and 16.3% [at 13.5 µM], respectively. In addition, the Potency in assay [11] is 11 µM (active).

In the case of `CCC1=C[C@@H]2CN(C1)Cc1c([nH]c3ccccc13)[C@@](C(=O)OC)(c1cc3c(cc1OC)N(C)[C@H]1[C@@](O)(C(=O)OC)[C@H](OC(C)=O)[C@]4(CC)C=CCN5CC[C@]31[C@@H]54)C2`, the Potency in assay [1] is 0.376 µM (active). Besides, the Potency result in assay [2], in assay [3], in [4], in [13], in assay [14] and in assay [5] was “inactive” in each case. The Potency entry in assay [6] is “inactive”.

As to `NNc1nc(-c2ccc(N)cc2)cs1`, the Potency in [1] was 54.5 µM (active). Also, the Potency result in assay [2], in assay [3], in [7], in assay [8], in assay [9] and in assay [10] was “inactive” each time. Also, the Potency result in assay [11], in assay [15], in [16], in assay [17], in assay [12] and in [18] was “inactive” each time. The Potency result in assay [5] and in assay [6] was “inactive” each time.

With `Cc1ncc([N+](=O)[O-])n1CC(O)CCl` (stereo not drawn), the Potency entry in assay [1], in assay [2], in [3], in [8], in assay [9] and in assay [10] was “inactive” each time. The Potency result in assay [15], in assay [16], in assay [19], in assay [17], in [12] and in assay [18] was “inactive” throughout. The Potency result in assay [13], in [5] and in assay [6] was “inactive” each time.

As to `CCOc1ccc2nc3cc(N)ccc3c(N)c2c1`, the Potency in [1] was 29.8 µM (active). The Potency result in assay [2], in [3], in assay [7], in assay [20], in assay [8] and in assay [9] was “inactive” each time. The Potency result in assay [10], in assay [15], in assay [16], in [19], in assay [5] and in assay [6] was “inactive” throughout.

As for `CC(C)CC(C)(C)C`, the Potency entry in assay [1], in assay [2], in assay [3], in [8], in assay [9] and in assay [10] was “inactive” throughout. In addition, the Potency entry in assay [15], in assay [19], in [17] and in [13] was “inactive” throughout.

On to `Oc1cccc2c(O)cccc12`, for which the values for the Potency in [1] and in assay [9] were 27.3 µM (active) and 32.4 µM (active), respectively. Besides, the Potency result in assay [2], in assay [3], in [7], in assay [20], in assay [10] and in assay [15] was “inactive” in each case. The Potency entry in assay [16], in assay [19], in assay [18] and in assay [5] was “inactive” in each case.
